The source of these data is PubChem BioAssay.

Active and inactive are the calls of the source.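 Rule for the calls, unless noted: active = mean inhibition above 46.5%, the solvent-only control mean plus 3 SD; inactive = the rest.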

In the first test the test system is transactivating tegument protein VP16 (Human herpesvirus 1). Description: compounds suppressing VP16-driven luciferase signal – cell-based, luminescence, single concentration, counter-screen for SRC2 inhibitor project (AID 652007; in the data active = inhibition above about 36%). The note with it: cell-based VP16 transactivation luciferase reporter, at 8.9 µM, stronger effect = higher value.
For the molecule `NC(=S)NN=Cc1nccc2c(C(F)(F)C(F)(F)C(F)(F)F)cccc12`, the inhibition is -16.1% (inactive). The same measure, in the same setting: in the case of `COC1=CC(=O)c2nc(Cl)ccc2C1=O` it was 24.5% (inactive); in that of `COc1cccc2c1C(=O)c1c(O)c3c(c(O)c1C2=O)CC(O)(C(C)=O)CC3OC1CC(N(C)C)C(O)C(C)O1` (centres undefined), 29.4% (inactive); in that of `C[C@@H](C(=O)Nc1ccc2c(c1)OCCO2)n1c(=O)[nH]c2ccccc2c1=O`, 3.58% (inactive).

For a further test, the target named is Nuclear receptor coactivator 2 (Homo sapiens) (UniProt Q15596). Description: inhibition of GAL4-SRC2 driven luciferase expression – cell-based, luminescence, HEK293, triplicate, confirmation (AID 652008).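 Note: 0% = DMSO-treated cells and 100% = Gossypol at 36 µM.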 The note with it: HEK293 GAL4-SRC2 luciferase reporter, at 8.9 µM, stronger effect = higher value.
Sequence of Nuclear receptor coactivator 2 (Homo sapiens) (Q15596 whole entry, looked up, the tested form may be a part): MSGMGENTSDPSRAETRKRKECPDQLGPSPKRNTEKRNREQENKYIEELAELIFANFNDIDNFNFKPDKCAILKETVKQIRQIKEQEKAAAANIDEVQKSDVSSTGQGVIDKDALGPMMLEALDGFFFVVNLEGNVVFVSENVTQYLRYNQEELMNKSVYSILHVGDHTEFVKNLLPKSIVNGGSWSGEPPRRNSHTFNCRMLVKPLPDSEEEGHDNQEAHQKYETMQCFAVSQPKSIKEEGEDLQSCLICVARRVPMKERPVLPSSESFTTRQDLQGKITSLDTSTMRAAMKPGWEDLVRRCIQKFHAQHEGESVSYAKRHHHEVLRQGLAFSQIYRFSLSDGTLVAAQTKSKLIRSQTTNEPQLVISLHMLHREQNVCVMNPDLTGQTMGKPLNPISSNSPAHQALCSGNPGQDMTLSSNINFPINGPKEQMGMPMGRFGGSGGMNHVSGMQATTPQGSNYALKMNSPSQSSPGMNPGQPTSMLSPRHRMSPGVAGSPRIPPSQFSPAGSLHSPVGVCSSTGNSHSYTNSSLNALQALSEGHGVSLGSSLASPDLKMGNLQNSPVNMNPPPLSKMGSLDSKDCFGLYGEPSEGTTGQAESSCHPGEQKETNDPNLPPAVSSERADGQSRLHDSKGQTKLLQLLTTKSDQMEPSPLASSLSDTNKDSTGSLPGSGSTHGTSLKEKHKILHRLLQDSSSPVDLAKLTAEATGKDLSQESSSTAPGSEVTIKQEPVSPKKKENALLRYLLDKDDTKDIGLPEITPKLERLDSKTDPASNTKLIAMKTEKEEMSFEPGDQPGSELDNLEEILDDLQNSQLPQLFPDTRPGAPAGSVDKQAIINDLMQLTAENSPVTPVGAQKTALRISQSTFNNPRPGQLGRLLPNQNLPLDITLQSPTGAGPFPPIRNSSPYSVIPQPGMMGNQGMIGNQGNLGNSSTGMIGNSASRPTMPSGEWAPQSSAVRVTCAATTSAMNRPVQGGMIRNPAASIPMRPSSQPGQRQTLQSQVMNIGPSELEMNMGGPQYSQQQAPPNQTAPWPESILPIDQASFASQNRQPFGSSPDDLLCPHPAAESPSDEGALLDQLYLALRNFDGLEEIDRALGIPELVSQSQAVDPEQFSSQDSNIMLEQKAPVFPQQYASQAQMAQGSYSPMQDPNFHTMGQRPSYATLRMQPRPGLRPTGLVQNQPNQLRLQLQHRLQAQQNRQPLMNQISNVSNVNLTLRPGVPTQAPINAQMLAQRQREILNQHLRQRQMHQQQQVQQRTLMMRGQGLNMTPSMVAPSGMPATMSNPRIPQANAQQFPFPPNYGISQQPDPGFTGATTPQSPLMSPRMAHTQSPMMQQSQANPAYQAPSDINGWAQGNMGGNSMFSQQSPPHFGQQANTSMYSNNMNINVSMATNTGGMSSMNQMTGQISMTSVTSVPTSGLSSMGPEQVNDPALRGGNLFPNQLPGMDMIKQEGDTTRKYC
In the case of `Cc1cc(C(=O)COC(=O)c2ccccc2Br)c(C)n1CC1CCCO1` (centres undefined), the inhibition was 90.6% (active). Still for that read-out and setting: for `CC1CCc2nc(N)c(C#N)c(-c3cccnc3)c2C1` (centres undefined) the value was 53.9% (active); for `O=C(CCl)N(c1ccccc1)C1CCS(=O)(=O)C1` (centres undefined), 57.2% (active); for `CC(=O)OC[C@]12CC[C@H]3[C@@](C)(CC[C@H]4C(C)(C)CCC[C@]34C)[C@@H]1CC(C1=CC(=O)OC1O)O2` (some centres undefined), 93.4% (active).

Consider `CC1CCCN(c2ncnc3c2cnn3-c2ccc(Cl)cc2)C1` (centres undefined), for which the inhibition was 93.9% (active).

In the case of `Cc1ccc(/C=C2\SC(=S)N(CCCC(=O)Nc3ccccn3)C2=O)cc1`, the inhibition is 88.4% (active). Regarding `COc1ccc(-n2ncc3c(N(C)C4CCCCC4)ncnc32)cc1`, the inhibition was 80.3% (active).

Regarding `c1csc(CNc2ccc3c(c2)OCCO3)c1`, the inhibition was 47.1% (active). The same measure, in the same setting: in the case of `Cc1cc(C(=O)COC(=O)c2ccccc2O)c(C)n1Cc1cccs1` it was 92.7% (active). Still for that read-out and setting: in the case of `COc1ccccc1-c1nnc(Sc2nc([N+](=O)[O-])nn2C)o1` it was 65.3% (active). Same read-out and setting: for `Nc1ccc(-c2cc3ccccc3oc2=O)cc1` the value was 94.6% (active). As to `OCC1OC(n2ccc3c2ncn2ncnc32)C(O)C1O` (centres undefined), the inhibition is 46.4% (inactive). Still for that read-out and setting: for `COc1ccc2cc3c(N)nn(C(=O)c4ccccc4[N+](=O)[O-])c3nc2c1` the value was 46.6% (active); for `O=C(CC1CS(=O)(=O)CC1CC(=O)Nc1ccc2c(c1)OCCO2)Nc1ccc2c(c1)OCCO2` (centres undefined), 57% (active); for `CC1CCC(C(C)C)C(OC(=O)Cn2c(-c3ccc(F)cc3)[n+](C)c3ccccc32)C1` (centres undefined), 34.6% (inactive). Same read-out and setting: for `CC(C)Nc1ncnc2ccc(Br)cc12` the value was 65.7% (active); for `Nc1cc2ccncc2c2ccccc12`, 43.4% (inactive).

For `Cc1ccc2oc(/N=C(\N)NC(=O)C(C)(C)C)nc2c1`, the inhibition is 91.5% (active).

On to `COC1=CC(=O)c2c(ccc3ncnc(N)c23)C1=O`, for which the inhibition is 69.5% (active). For `CC(C)(C)C(=O)/C(=C/c1ccncc1)n1cncn1`, the inhibition was 63.3% (active). On the same count and under the same terms, for `O=c1c2ccccc2oc2cc(C#CC3(O)CCCCC3)ccc12` the value was 48.9% (active); for `Cc1cc(C(=O)CN2C(=O)c3ccccc3S2(=O)=O)c(C)n1CC1CCCO1` (centres undefined), 93.7% (active). The same measure, in the same setting: in the case of `CC(C)(C)OC(=O)NCCCCCc1cn([C@@H](CO)C(=O)NCCCCCCCCCCC(=O)N2CCN(C(=O)OC(C)(C)C)CC2)nn1` it was 48.7% (active). The same measure, in the same setting: in the case of `Clc1ccc(-n2ncc3c(N4CCCCCC4)ncnc32)cc1` it was 84.6% (active).

`CC(=O)NC(c1ccc(C(C)C)cc1)c1ccc2cccnc2c1O` (centres undefined): the inhibition was 26.8% (inactive). On to `Cc1ccc(C(=O)N/N=C/c2c(O)ccc3ccccc23)cn1`, for which the inhibition was 33.4% (inactive). Still for that read-out and setting: in the case of `CCOc1cc(CNc2ccc3c(c2)OCCO3)cc(Br)c1OC` it was 48.8% (active); in that of `COc1cccc(-c2nnc3n2N=C(C(C)(C)C)CS3)c1`, 73.7% (active); in that of `Cc1ccc(C(=O)N/N=C/c2ccc([N+](=O)[O-])s2)cc1`, 92.4% (active). On the same count and under the same terms, for `C=C1C(=O)C2=CC1CCC(=O)C1(C)CCC(OC(C)=O)C(C)(C)C1CC2O` (centres undefined) the value was 41.2% (inactive).

On to `COc1cccc(N2CCN(c3ncnc4c3cnn4-c3ccc(C)cc3C)CC2)c1`, for which the inhibition was 72.1% (active).

`COc1cc(NC(=O)COc2cc(O)c3c(c2)OC(C)(C)CC3=O)cc(OC)c1OC`: the inhibition was 38.5% (inactive).

For `Cc1ccc(Nc2nc(N)nc(CCl)n2)c(C)c1`, the inhibition is 40.4% (inactive).

With `CC(C)(C)NCC(=Cc1ccccc1)C(=O)c1ccccc1`, the inhibition is 71.1% (active).

`CCCNC1=C(N(C(C)=O)c2cccc(F)c2)C(=O)c2ccccc2C1=O`: the inhibition is 34.3% (inactive). On the same count and under the same terms, for `CCOC(=O)c1ccc(NC(=O)c2ccc(C)c(S(=O)(=O)N3CCOCC3)c2)cc1` the value was 33.8% (inactive); for `NC(=S)NN=Cc1nccc2c(C(F)(F)C(F)(F)C(F)(F)F)cccc12`, 18.2% (inactive). On the same count and under the same terms, for `COC1=CC(=O)c2nc(Cl)ccc2C1=O` the value was 89.5% (active); for `COc1cccc2c1C(=O)c1c(O)c3c(c(O)c1C2=O)CC(O)(C(C)=O)CC3OC1CC(N(C)C)C(O)C(C)O1` (centres undefined), 45.5% (inactive); for `C[C@@H](C(=O)Nc1ccc2c(c1)OCCO2)n1c(=O)[nH]c2ccccc2c1=O`, 68.7% (active).
